# Measured values from PMC3218832.
# What was measured:
# Assay in all cases: protein binding microarray; high values mean tight binding
# Settings in all cases: dsDNA, one strand shown
# RELARELA (p65 homodimer) = RELARELA (p65 homodimer) (Homo sapiens, UniProt Q04206 1-307)
# p50p50 homodimer = p50p50 homodimer (Homo sapiens, UniProt P19838 7-356)
# p52p52 homodimer = target: T1, p52p52 homodimer (Homo sapiens, UniProt Q00653 4-332)
# T1 sequence: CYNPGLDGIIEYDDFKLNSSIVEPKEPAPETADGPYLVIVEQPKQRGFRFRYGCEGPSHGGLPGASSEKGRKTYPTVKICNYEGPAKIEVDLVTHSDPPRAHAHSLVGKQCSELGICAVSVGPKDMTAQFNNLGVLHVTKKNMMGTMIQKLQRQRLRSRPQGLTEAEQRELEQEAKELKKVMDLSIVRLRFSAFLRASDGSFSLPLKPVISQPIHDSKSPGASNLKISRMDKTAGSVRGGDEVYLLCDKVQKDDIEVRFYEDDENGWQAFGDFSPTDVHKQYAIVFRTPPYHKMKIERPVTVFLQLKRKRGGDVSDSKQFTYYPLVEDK
# [1] = target: RELA (p65) subunit of heterodimer;p50 subunit (Homo sapiens;Homo sapiens, UniProt Q04206;P19838 1-307;7-356)
# RELA (p65) subunit of heterodimer;p50 subunit, sequence (Q04206 1-307, chain 1 of 2): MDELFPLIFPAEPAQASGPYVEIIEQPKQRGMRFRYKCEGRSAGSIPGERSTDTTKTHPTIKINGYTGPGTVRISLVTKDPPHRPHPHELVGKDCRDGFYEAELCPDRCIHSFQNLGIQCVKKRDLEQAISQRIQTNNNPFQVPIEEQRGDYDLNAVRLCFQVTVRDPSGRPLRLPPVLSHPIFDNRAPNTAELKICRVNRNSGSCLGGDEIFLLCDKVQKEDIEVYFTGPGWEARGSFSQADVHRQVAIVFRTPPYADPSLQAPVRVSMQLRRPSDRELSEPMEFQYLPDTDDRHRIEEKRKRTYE
# RELA (p65) subunit of heterodimer;p50 subunit, sequence (P19838 7-356, chain 2 of 2): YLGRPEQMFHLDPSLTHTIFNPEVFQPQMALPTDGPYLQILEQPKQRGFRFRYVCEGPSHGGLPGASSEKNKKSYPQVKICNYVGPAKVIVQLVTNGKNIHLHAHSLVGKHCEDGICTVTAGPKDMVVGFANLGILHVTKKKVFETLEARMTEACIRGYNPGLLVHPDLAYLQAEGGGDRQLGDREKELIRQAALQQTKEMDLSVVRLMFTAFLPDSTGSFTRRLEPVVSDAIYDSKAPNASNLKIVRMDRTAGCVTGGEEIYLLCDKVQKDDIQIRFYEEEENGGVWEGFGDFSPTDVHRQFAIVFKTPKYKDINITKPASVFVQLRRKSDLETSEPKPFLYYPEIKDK
# [2] = target: RELA (p65) subunit of heterodimer;p52 subunit (Homo sapiens;Homo sapiens, UniProt Q04206;Q00653 1-307;4-332)
# RELB subunit;p50 subunit = RELB subunit;p50 subunit (Homo sapiens;Homo sapiens, UniProt Q01201;P19838 120-401;7-356)
# RELB subunit;p52 subunit = target: T2, RELB subunit;p52 subunit (Homo sapiens;Homo sapiens, UniProt Q01201;Q00653 120-401;4-332)
# T2 sequence 1: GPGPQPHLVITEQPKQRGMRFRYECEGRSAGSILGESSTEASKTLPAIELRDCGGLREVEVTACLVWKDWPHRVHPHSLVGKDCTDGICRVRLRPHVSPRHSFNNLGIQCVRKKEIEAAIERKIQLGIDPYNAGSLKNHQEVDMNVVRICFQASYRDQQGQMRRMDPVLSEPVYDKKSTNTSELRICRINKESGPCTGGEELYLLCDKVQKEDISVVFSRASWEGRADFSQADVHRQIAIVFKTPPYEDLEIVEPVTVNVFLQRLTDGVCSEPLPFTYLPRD
# T2 sequence 2: T1 sequence
# [3] = target: C-Rel subunit;p50 subunit (Homo sapiens;Homo sapiens, UniProt Q04864;P19838 1-285;7-356)
# [4] = target: T3, C-Rel subunit;p52 subunit (Homo sapiens;Homo sapiens, UniProt Q04864;Q00653 1-285;4-332)
# T3 sequence 1: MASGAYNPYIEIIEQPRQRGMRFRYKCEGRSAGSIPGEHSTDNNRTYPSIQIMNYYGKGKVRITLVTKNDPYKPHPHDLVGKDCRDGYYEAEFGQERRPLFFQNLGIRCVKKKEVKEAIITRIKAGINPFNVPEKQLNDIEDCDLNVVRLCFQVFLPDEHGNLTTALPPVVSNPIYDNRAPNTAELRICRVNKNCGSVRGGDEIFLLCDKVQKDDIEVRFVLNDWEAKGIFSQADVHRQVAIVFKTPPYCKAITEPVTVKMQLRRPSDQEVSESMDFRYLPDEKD
# T3 sequence 2: T1 sequence
# RELARELA (p65 homodimer), sequence (Q04206 1-307): as the sequence (Q04206 1-307, chain 1 of 2) above
# p50p50 homodimer, sequence (P19838 7-356): as the sequence (P19838 7-356, chain 2 of 2) above
Sequence,binding signal (RELARELA (p65 homodimer)) [z-score],binding signal (p50p50 homodimer) [z-score],binding signal (p52p52 homodimer) [z-score],binding signal [1] [z-score],binding signal [2] [z-score],binding signal (RELB subunit;p50 subunit) [z-score],binding signal (RELB subunit;p52 subunit) [z-score],binding signal [3] [z-score],binding signal [4] [z-score]
GAAGTCTTCCC,0.246,-0.511,-0.37,-0.272,-0.339,-0.349,-0.537,0.175,-0.174
GGATGATTCCT,0.0919,-1.32,-0.648,-0.708,-0.749,-0.941,-0.913,-0.706,-0.54
CGAGTAACCCC,-0.498,-0.0762,-0.149,-0.232,-0.211,-0.188,0.213,-0.0464,-0.115
GGGAAAGCCCC,3.52,1.48,3.39,3.02,3.27,3.3,2.95,2.45,3.53
GAGGAAATCCT,0.229,-0.905,-0.463,-0.399,-0.425,-0.858,-0.718,-0.315,-0.369
GAGAAGCCCCT,-0.384,1.19,1.26,1.3,1.14,1.22,1.41,0.87,0.78
GGGAAGACCCT,0.871,0.365,1.66,1,1.17,0.374,1.01,0.481,1.03
CGGGGCACCCC,0.313,0.323,1.21,0.7,1.06,0.451,1.1,0.899,1.43
GGATTAGCCCC,0.514,0.405,0.296,0.431,0.293,0.211,0.414,0.535,0.373
GGGTTACTCCC,0.497,0.249,1.29,0.568,0.789,0.354,0.378,0.398,0.657
CAAGTTCCCCT,0.677,1.46,2.18,1.97,1.77,2.27,2.14,1.56,1.84
AAGATTCTCCT,-0.184,-1.03,-0.669,-0.803,-0.991,-0.921,-0.819,-1.1,-0.941
GGATACCCCCC,0.633,1.23,1.22,1.77,1.48,1.06,1.52,1.14,1.54
GGGGTAACCCT,1.24,0.343,1.02,0.666,1.02,0.227,0.871,0.285,0.871
AGGGGATCCCT,1.82,1.11,2.11,2.32,1.95,1.58,1.57,1.42,2.29
CGATGTACCCC,0.132,0,-0.0732,-0.125,0.16,0.299,0.491,0.113,0.101
AGGAGTGTCCC,1.3,0.0859,0.362,0.736,0.372,0.333,0.321,0.586,0.486
GAGGTGGTCCT,-0.284,-0.198,-0.03,-0.746,-0.496,-0.46,-0.352,-1.08,-0.521
CGAGATTTCCC,1.93,0.975,0.882,1.43,1.06,0.804,0.926,1.31,0.887
CGAGTGGTCCC,-0.301,-0.0725,-0.0457,-0.513,-0.369,0.0154,-0.138,-0.515,-0.428

Sequence,binding signal (RELARELA (p65 homodimer)) [z-score],binding signal (p50p50 homodimer) [z-score],binding signal (p52p52 homodimer) [z-score],binding signal [1] [z-score],binding signal [2] [z-score],binding signal (RELB subunit;p50 subunit) [z-score],binding signal (RELB subunit;p52 subunit) [z-score],binding signal [3] [z-score],binding signal [4] [z-score]
CGGGGGTCCCT,0.00646,1.14,0.985,0.963,1.07,1.06,1.23,0.761,0.926
GAGGGATTCCT,0.218,0.321,0.87,0.254,0.589,0.159,0.491,0.376,0.538
CAAGATCTCCT,-0.508,-1.36,-0.744,-1.11,-1.02,-1.04,-1.06,-1.49,-1.01
AAGTTATCCCC,0.516,1.08,0.864,0.995,0.69,1.26,1.11,1.16,0.506
CGGGAGATCCT,-0.093,0.247,0.164,-0.217,0.0606,0.132,0.152,-0.227,0.0327
GAGAGGTCCCT,0.699,0.517,0.431,0.364,0.0823,0.659,0.436,0.182,0.0392
AAAAGTCTCCC,0.0565,0.0889,-0.045,0.215,0.0155,0.205,0.142,0.0274,-0.177
AAGAGAGCCCC,-0.68,0.339,0.122,0.109,-0.015,-0.0342,-0.125,0.0932,0.00397
AGAATGACCCC,-0.278,-0.204,-0.112,-0.177,-0.287,-0.428,-0.388,-0.442,-0.311
CAATATACCCC,-0.012,0.317,0.195,0.199,0.442,0.428,0.992,0.384,0.51
AGGAAACTCCT,2.04,-0.999,-0.404,-0.105,-0.54,-0.699,-0.839,-0.168,-0.211
CGGAGAGTCCT,1,-1.2,-0.591,-0.159,-0.629,-0.808,-0.743,-0.482,-0.448
AGGTGCACCCC,-0.368,0.235,0.492,0.0923,0.549,0.107,0.61,-0.0192,0.815
AGGATAATCCC,1.11,-0.039,0.47,0.562,0.416,-0.113,0.0769,0.307,0.396
AGAAAGTCCCC,1.93,1.38,2.13,1.84,1.96,2.19,1.93,1.62,1.91
AGAGTATTCCC,1.05,0.224,0.305,0.534,0.292,0.0188,0.0238,0.73,0.396
AGATAGATCCT,-0.82,-1.87,-0.716,-1.06,-1.23,-1.03,-0.915,-1.64,-0.98
CGGAACGTCCC,1.16,0.116,0.505,0.933,0.956,0.184,0.327,0.44,0.748
GAGGTTGCCCT,-0.221,-1.5,-0.704,-0.605,-0.676,-0.817,-0.624,-0.77,-0.503
AGAAGTCTCCT,-0.456,-1.85,-0.738,-0.94,-0.879,-0.942,-0.985,-1.36,-0.926

Sequence,binding signal (RELARELA (p65 homodimer)) [z-score],binding signal (p50p50 homodimer) [z-score],binding signal (p52p52 homodimer) [z-score],binding signal [1] [z-score],binding signal [2] [z-score],binding signal (RELB subunit;p50 subunit) [z-score],binding signal (RELB subunit;p52 subunit) [z-score],binding signal [3] [z-score],binding signal [4] [z-score]
AGGAATATCCC,1.97,0.155,0.511,0.866,0.83,0.0984,0.231,0.402,0.834
CAGGACACCCT,-0.817,-1.69,-0.717,-0.865,-0.828,-0.795,-0.656,-1.21,-0.705
GAGATACCCCT,-0.299,0.87,0.576,0.915,1.1,0.817,1.63,0.434,0.859
GGGGATTCCCT,3.57,1.37,3.18,2.6,3.05,2.45,2.75,2.76,3.46
CGGGAACCCCC,2.26,0.986,2.98,2.47,2.46,1.67,2.34,2.01,2.86
CGGATGGTCCC,0.128,-0.139,-0.00887,0.132,0.027,-0.0363,-0.117,0.0204,0.154
GGATTGTTCCC,0.75,-0.265,-0.233,-0.0316,-0.0574,-0.257,-0.307,0.0336,0.152
GGAGATTCCCC,2.94,1.13,2.51,2.35,2.22,2.06,2.22,1.88,2.2
CGGAAATTCCC,4.22,1.06,2.53,2.23,2.39,1.19,2.04,2.28,2.88
AGAGAACTCCT,-0.542,-1.29,-0.694,-0.888,-1.06,-1.05,-0.943,-1.01,-0.762
CAAATTTTCCC,2.86,1.18,1.47,1.48,1.47,1.08,1.27,1.5,1.39
CGGTAACTCCC,1.08,0.598,1.03,0.774,0.795,0.459,1.02,0.555,0.833
AAGAACACCCC,-0.22,0.317,0.0847,0.107,0.232,0.176,0.504,0.232,0.274
CGGAGCGCCCT,-0.577,-1.84,-0.701,-0.94,-0.911,-1.13,-0.954,-1.21,-1.01
CGGGGTTCCCC,2.62,0.899,3.05,2.3,2.64,1.93,2.28,2.2,3.29
AAGTGGGCCCT,-0.584,-0.904,-0.603,-0.886,-0.714,-0.762,-0.527,-1.25,-0.634
AAGTACCTCCT,0.111,0.67,0.0441,0.737,-0.123,0.852,0.227,0.224,-0.202
CGAGTGCTCCT,-0.962,-2.12,-0.788,-1.11,-1.03,-1.37,-0.983,-1.63,-0.978
AAGAGCTTCCC,0.146,-0.795,-0.487,-0.305,-0.49,-0.563,-0.671,-0.423,-0.463
GGAAGCACCCT,-0.312,0.509,0.257,0.415,0.261,-0.129,0.214,0.0298,0.224
